In PubChem BioAssay AID2284369 (EPA ToxCast):
Inconclusive results are not listed. Active and inactive are the calls of the source. How the source made its calls: active means hit-call score of the fitted dose curve at least 0.9, where 1 is the maximum; inconclusive means response in the unintended direction; inactive means score below 0.9.

The compounds below were run on frog Estrogen Receptor (ER1), gene 398734 (assay: ATG_frER1_EcoTox2: Attagene TRANS-FACTORIAL EcoTox-2 HepG2 Assay for frog Estrogen Receptor (ER1)).
Protocol: ATG_EcoTox2 is a cell-based, multiplexed assay created by modifying the existing Attagene TRANS-FACTORIAL system to include a panel of nuclear receptors from some or all the following species: human (Homo sapiens), african clawed frog (Xenopus laevis), rainbow trout (Oncorhynchus mykiss), japanese medaka (Oryzias latipes), and zebrafish (Danio rerio). The ECOTOX2-FACTORIAL format uses HepG2, a human liver cell line, with measurements taken at 24 hours after chemical dosing in a 24-well plate. ATG_frER1_EcoTox2 is one of 29 assay components calculated in the ATG_EcoTox2 assay. It is designed to make measurements of mRNA induction, a form of inducible reporter, as detected with fluorescence intensity signals by Reverse transcription polymerase chain reaction (RT-PCR) and Capillary electrophoresis technology.The assay endpoint ATG_frER1_EcoTox2 was analyzed in the positive analysis fitting direction relative to DMSO as the negative control and baseline of activity. Using a type of inducible reporter, measures of mRNA for gain-of-signal activity can be used to understand the reporter gene at the transcription factor-level as they relate to the gene ER. Furthermore, this assay endpoint can be referred to as a primary readout, because this assay has produced multiple assay endpoints where this one serves a reporter gene function. To generalize the intended target to other relatable targets, this assay endpoint is annotated to the nuclear receptor intended target family, where the subfamily is steroidal.
Human liver HepG2 cells are transiently transfected with multiple reporter transcription units (MRTUs) in 6-well plates using FuGene 6 reagent (Roche; 3 ml FuGene/1 mg DNA). The MRTU constructs are regulated by a cis-regulating element (promoter). Each RTU expresses a GAL4-UAS that regulates the transcription of a nearby target reporter gene sequence. A major difference between the CIS and TRANS system is that in CIS activities of endogenous TFs are measured, whereas the TRANS assay evaluates changes in activities of exogenous, chimeric NR-Gal4 proteins. […] At the end of 24 hour incubation, total RNA was isolated using TriZol reagent (Invitrogen). The isolated RNA is then reverse-transcribed using oligo(dT) primer and Mo-MLV reverse transcriptase (Invitrogen) with DNAse I (Ambion) treatment for 30 min. The one-tenth of the produced cDNA was amplified by PCR using Taq DNA polymerase (Invitrogen) and two reporter sequence-specific primers. […] The fragments were purified using Qiaquick PCR columns (Qiagen), analyzed on an ABI 3130xL genetic analyzer (Applied Biosystems) with peak positions identified by using a set of X-rhodamine (ROX)-labeled MapMarker1000 molecular weight standards (BioVentures). […]

Structure (SMILES) | AC50 | outcome
O=C(O)C(F)(F)C(F)(F)C(F)(F)C(F)(F)C(F)(F)C(F)(F)C(F)(F)F | 75 µM (active) | –
CCCCOCN(C(=O)CCl)c1c(CC)cccc1CC | – | inactive
O=S(=O)(O)C(F)(F)C(F)(F)C(F)(F)C(F)(F)C(F)(F)C(F)(F)F | – | inactive
O=P(Oc1ccccc1)(Oc1ccccc1)Oc1ccccc1 | – | inactive
